PubChem BioAssay (NCI)
About 79,000 compounds went through this panel and 15% of them were active in at least one assay; those are over-represented in the sample as a whole. Calls of active or inactive are those of the source. Cut-off read from the data, not from the text of the source: active = growth inhibition above about 70%; inactive = the rest.

Tests used:
[1] = NCI Yeast Anticancer Drug Screen. Data for the rad50 strain (AID 155);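 note: 0% = growth of vehicle-only cultures of the same strain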; conditions: S. cerevisiae rad50 strain growth inhibition, active compounds read high
Procedure, shortened: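 Compounds were tested on a yeast strain with an engineered DNA damage repair alteration; the reported value is growth inhibition normalised to vehicle treatment.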

[2] = NCI Yeast Anticancer Drug Screen. Data for the mec2-1 strain (AID 157); conditions: S. cerevisiae mec2-1 strain, active compounds read high
Procedure, shortened: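 Yeast mec2-1 mutant treated with compound. Readout: growth inhibition vs vehicle controls.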

[3] = NCI Yeast Anticancer Drug Screen. Data for the sgs1 mgt1 strain (AID 161);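 note: 0% = growth of cultures given vehicle only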; conditions: S. cerevisiae sgs1 mgt1 strain, active compounds read high
Procedure, shortened: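 Genetically altered yeast, compound exposure, growth inhibition relative to vehicle.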

[4] = NCI Yeast Anticancer Drug Screen. Data for the cln2 rad14 strain (AID 165);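 note: 0% = growth equal to vehicle treated cultures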; conditions: S. cerevisiae cln2 rad14 strain, active compounds read high
Procedure, shortened: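 cln2 rad14 yeast strain; compound exposure; growth inhibition read vs vehicle controls.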

[5] = NCI Yeast Anticancer Drug Screen. Data for the bub3 strain (AID 167); conditions: S. cerevisiae bub3 mutant strain, active compounds read high
Procedure, shortened: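 Growth of a checkpoint-deficient yeast mutant is measured after compound exposure. Values represent inhibition relative to vehicle.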

[6] = NCI Yeast Anticancer Drug Screen. Data for the mlh1 rad18 strain (AID 175); conditions: S. cerevisiae mlh1 rad18 strain growth inhibition, active compounds read high
Procedure, shortened: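 Yeast w/ defined DNA-repair lesions; compound exposure; growth vs vehicle controls → % inhibition.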

[7] = at 5.0 µM (retest, dose inferred, filed as 0.5)
[8] = at 50.0 µM (retest, dose inferred, filed as 5.0)

Measured: growth inhibition

COC1(CO)C(=O)N(C)CC(=O)N1C (stereo not given)
inactive: [1]; [7] 1% | [2]; [7] 10% | [3]; [7] 5% | [4]; [7] -7% | [4]; [8] 20% | [5]; [7] 0% | [6]; [7] 1%
active: [1]; [8] 99% | [1]; at 50.0 µM 99.3% | [2]; [8] 99% | [2]; at 50.0 µM 99.7% | [3]; [8] 99% | [3]; at 50.0 µM 99.3% | [4]; at 50.0 µM 99.7% | [5]; [8] 99% | [5]; at 50.0 µM 99.5% | [6]; [8] 99% | [6]; at 50.0 µM 99.3%

COc1cccc(CC2N(S(=O)(=O)c3ccc(C)cc3)CCC23C(=O)Nc2ccccc23)c1OC (stereo not given)
inactive: [1]; [7] 10% | [2]; [7] 2% | [2]; at 50.0 µM 69.4% | [3]; [7] 10% | [4]; [7] -3% | [4]; at 50.0 µM 39% | [5]; [7] -3% | [6]; [7] 3%
active: [1]; [8] 94% | [1]; at 50.0 µM 91.8% | [2]; [8] 96% | [3]; [8] 96% | [3]; at 50.0 µM 82.2% | [4]; [8] 93% | [5]; [8] 96% | [5]; at 50.0 µM 80.7% | [6]; [8] 96% | [6]; at 50.0 µM 92.2%

COc1cc(C2SC(N)=Nc3c2c(C)nn3C(=O)c2ccccc2O)cc(OC)c1OC (stereo not given)
active: [1]; [8] 80% | [2]; [8] 71% | [3]; [8] 75% | [3]; at 50.0 µM 79.8% | [5]; [8] 70% | [5]; at 50.0 µM 79.1% | [6]; [8] 86%
inactive: [1]; [7] -1% | [1]; at 50.0 µM 52.5% | [2]; [7] -10% | [2]; at 50.0 µM 39.9% | [3]; [7] -5% | [4]; [7] 3% | [4]; [8] 25% | [4]; at 50.0 µM 56.4% | [5]; [7] -1% | [6]; [7] 6% | [6]; at 50.0 µM 50.2%

COc1ccc(/C=C/c2c[n+]([O-])ccc2[N+](=O)[O-])cc1
inactive: [1]; [7] 14% | [2]; [7] 18% | [3]; [7] 37% | [3]; at 50.0 µM 63.9% | [4]; [7] 12% | [4]; at 50.0 µM 38.4% | [5]; [7] 9% | [5]; at 50.0 µM 9.35% | [6]; [7] 46%
active: [1]; [8] 95% | [1]; at 50.0 µM 77% | [2]; [8] 97% | [2]; at 50.0 µM 72.2% | [3]; [8] 96% | [4]; [8] 95% | [5]; [8] 97% | [6]; [8] 96% | [6]; at 50.0 µM 98%

CC(C)(C)c1ccc(O)c(C2CCCCC2)c1
inactive: [1]; [7] 5% | [2]; [7] -3% | [3]; [7] -1% | [4]; [7] -3% | [5]; [7] 2% | [6]; [7] -1%
active: [1]; [8] 99% | [1]; at 50.0 µM 99.3% | [2]; [8] 100% | [2]; at 50.0 µM 99.7% | [3]; [8] 99% | [3]; at 50.0 µM 99.5% | [4]; [8] 99% | [4]; at 50.0 µM 99.5% | [5]; [8] 99% | [5]; at 50.0 µM 96.4% | [6]; [8] 100% | [6]; at 50.0 µM 99%

O=C1C(=O)N(c2cc(Cl)ccc2Cl)C(=O)C(=O)C1c1nc2ccccc2o1
inactive: [1]; [7] 4% | [1]; [8] 4% | [1]; at 50.0 µM 53.2% | [2]; [7] 15% | [2]; [8] 15% | [2]; at 50.0 µM 37.9% | [3]; [7] 22% | [3]; [8] 22% | [3]; at 50.0 µM 36.8% | [4]; [7] 10% | [4]; [8] 10% | [5]; [7] 2% | [5]; [8] 2% | [5]; at 50.0 µM 57.1% | [6]; [7] 12% | [6]; [8] 12% | [6]; at 50.0 µM 31.9%
active: [4]; at 50.0 µM 81.2%

NC(=O)c1nnn(Cc2cc(Cl)c(C(=O)c3ccc(Cl)cc3)c(Cl)c2)c1N
inactive: [1]; [7] 2% | [1]; at 50.0 µM 57.2% | [2]; [7] 3% | [3]; [7] 2% | [3]; at 50.0 µM 50.3% | [4]; [7] 1% | [5]; [7] 5% | [6]; [7] 13%
active: [1]; [8] 98% | [2]; [8] 99% | [2]; at 50.0 µM 98.9% | [3]; [8] 99% | [4]; [8] 98% | [4]; at 50.0 µM 98.6% | [5]; [8] 99% | [5]; at 50.0 µM 98.8% | [6]; [8] 94% | [6]; at 50.0 µM 98.8%

Cc1c(C2CC(=O)NC2=O)c2ccccc2n1C (stereo not given)
inactive: [1]; [7] 3% | [1]; [8] 3% | [1]; at 50.0 µM 6.55% | [2]; [7] -1% | [2]; [8] 0% | [2]; at 50.0 µM 6.25% | [3]; [7] -1% | [3]; [8] -1% | [3]; at 50.0 µM -13.8% | [4]; [7] -4% | [4]; [8] -5% | [4]; at 50.0 µM 69% | [5]; [7] 4% | [5]; [8] 3% | [5]; at 50.0 µM -20.6% | [6]; [7] 2% | [6]; [8] 3% | [6]; at 50.0 µM 7.8%

C/C=C(\C)C(=O)O[C@@H]1CC(C)(C)CC2C3=CCC4[C@]56CC[C@](O)(OC5)C(C)(C)C6CC[C@@]4(C)C3(C)CC[C@]21C(=O)O (stereo not given in full)
active: [1]; [8] 90% | [1]; at 50.0 µM 86.5% | [2]; [8] 88% | [2]; at 50.0 µM 84.7% | [3]; [8] 93% | [3]; at 50.0 µM 87.2% | [4]; [7] 73% | [4]; [8] 94% | [4]; at 50.0 µM 78.8% | [5]; [7] 70% | [5]; [8] 96% | [5]; at 50.0 µM 81.8% | [6]; [8] 94% | [6]; at 50.0 µM 81.2%
inactive: [1]; [7] 53% | [2]; [7] 67% | [3]; [7] 55% | [6]; [7] 69%

COc1cccc(C(=O)C(CN(C)C)CN(C)C)c1
inactive: [1]; [7] 22% | [1]; at 50.0 µM 12.2% | [2]; [7] 26% | [2]; [8] 69% | [2]; at 50.0 µM 30.2% | [3]; [7] 24% | [3]; at 50.0 µM 61% | [4]; [7] 24% | [4]; at 50.0 µM 33% | [5]; [7] 24% | [6]; [7] 30% | [6]; at 50.0 µM 3%
active: [1]; [8] 70% | [3]; [8] 88% | [4]; [8] 79% | [5]; [8] 85% | [5]; at 50.0 µM 71.2% | [6]; [8] 93%
